This is part of a sample that, as a whole, favours compounds with a hit. Of some 83,000 tested, about 20% had one in any assay.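 Treatment: one concentration, 48 hours, 96-well format. Scoring: percent growth, with anything below 10 considered active.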 Unmarked numbers belong to inactive results. The source made the active and inactive calls.
The molecules below were run on HCT-116 colon (assay: NCI-60 one-dose screen, 48 h (100 = growth as untreated, 0 = no growth, -100 = all killed)). Details: 10 µM unless noted.

Row | SMILES | growth
1 | CC1=C2[C@@H](CC1)[C@]1(C)O[C@@](c3ccccc3)(C[C@H]1OC(=O)CO)[C@H]2OC(=O)/C=C/c1ccccc1 | 86.2%
2 | CSc1nc(C)c([N+](=O)[O-])c(N)n1 | 91.1%
3 | CCOC(=O)c1c(C)nc2c(c1N)/C(=C/c1ccc(OC)cc1)C(=O)N2Cc1ccccc1 | 36.8%
4 | CCN(CC)Cc1cc(Nc2ccnc3cc(Cl)ccc23)ccc1O | 79.7%
5 | Cc1ccc(-c2nc3nc(-c4ccccc4)nc(N4CCCN(S(C)(=O)=O)CC4)c3o2)cc1 | 24.4%
6 | CCCCCN(CCCCC)CC(O)c1cc(C)c2ccc3cc(C(C)C)ccc3c2c1 (stereo not given) | -84.8% (active)
7 | NC(N)=NS(=O)(=O)c1ccc(NC2=C(I)C(=O)c3ncccc3C2=O)cc1 | 102%
8 | O=C1/C(=C\c2ccccn2)c2ccccc2N1c1c(Cl)cccc1Cl | -94.4% (active)
9 | CCCCNC(=O)Oc1ccc(/C(=C(/C)Cc2ccc(OC)cc2)c2ccc(OCCN3CCCCC3)cc2)cc1 | 41.8%
10 | O=C(/C=C/c1ccc(Cl)cc1)c1cccc(OCCCOc2cccc(C(=O)/C=C/c3ccc(Cl)cc3)c2)c1 | 26%
11 | Cc1ccc(/C=C(\C#N)n2nnc3cc(F)c(F)cc32)cc1 | -76.6% (active)
12 | O=P(O)(O)OCC1OC(n2cnc3c(NCc4ccco4)ncnc32)C(O)C1O (stereo not given) | -31.1% (active)
13 | O=C(C1=Cc2cc3ccccc3n2Cc2cnnn21)c1ccc(O)cc1 | 46.4%
14 | COc1ccc(-c2nc3c(N)c(CO)cnc3s2)cc1 | 101%
15 | COc1ccc2c(c1)c(/C(O)=C1\COC(=O)C1=O)cn2Cc1ccc(F)cc1 | 104%
16 | Cc1ccc(/C=C/C(=O)c2cccc(OCCCOc3cccc(C(=O)/C=C/c4ccc(C)cc4)c3)c2)cc1 | 18.3%

What follows are molecules tested on HCC-2998 colon in the same assay as above. Details: 10 µM unless noted.

Row | SMILES | growth
17 | CCOc1ccc(-n2nc(C(=O)NCc3ccccc3OC)nc2-c2cc(OC)c(OC)c(OC)c2)cc1 | 57.5%
18 | O=C(CCCCCCN1CC(=O)N2[C@H](c3ccc(Br)cc3)c3[nH]c4ccccc4c3C[C@@H]2C1=O)NO | 67.5%
19 | CCN1C(=O)N(CC)C2Nn3c(s/c(=C\c4ccccc4Br)c3=O)=NC21 (stereo not given) | 24.4%
20 | COC(=O)c1nc(-c2ccccc2)oc1S(=O)(=O)NCC(c1ccc(Cl)cc1)N1CCOCC1 (stereo not given) | 121%
21 | CC1=C(C(=O)Nc2nc(-c3ccc(Cl)cc3)cs2)[C@H](c2ccc(O)cc2)NC(=O)N1 | 108%
22 | COc1ccc(C(=O)c2cc3c(N)c(C(=O)Nc4ccccc4)sc3nc2C)cc1 | 19%
23 | C#CC#CC#CC#CC#CC#CC#CC#CC[C@@H]1OC[C@@H](COC(=O)O[C@@H](C(=O)O[C@H]2C[C@@]3(O)[C@@H](OC(=O)c4ccccc4)[C@@H]4[C@]5(OC(C)=O)CO[C@@H]5C[C@H](O)[C@@]4(C)C(=O)[C@H](OC(C)=O)C(=C2C)C3(C)C)[C@@H](NC(=O)c2ccccc2)c2ccccc2)O1 | -43.9% (active)
24 | CNCc1cccc2c1OCCOCCOCCNS(=O)(=O)c1ccc(cc1)-c1cnc(N)c(n1)C(=O)N2 | 21.7%
25 | CC1(C)OB(O)c2cc(-c3nc4ccc5[nH]ncc5c4c4c3CCCC4)ccc21 | 82.9%
26 | COc1ccc(/C=C2\COc3ccc(O)cc3C2=O)cc1 | 103%
27 | CN1C(=O)/C(=C/c2ccc(C(=O)Nc3ncc(Cc4cccc(Cl)c4)s3)cc2)SC1=S | 59.2%
28 | CN(C)c1ccc(-c2nc(-c3ccccc3)c(-c3ccccc3)[nH]2)cc1 | 117%
29 | Cc1n[nH]c2ccc(Br)cc2c1=O | 107%
30 | CCOc1cccc(/C=N/NC(=O)c2cccc(Nc3ccnc(C(F)(F)F)c3)c2)c1O | 43.5%
31 | COc1ccc(CNc2c3ccccc3nc3ccccc23)c(OC)c1 | 35.6%
32 | COc1ccc2c(c1)c(-c1nc(-c3c[nH]c4ncccc34)cs1)cn2CCO | 58.9%
33 | COc1ccc(C(O)c2cc3c(N)c(C(=O)Nc4cccc(Cl)c4C)sc3nc2C)cc1 (stereo not given) | 5.81% (active)
34 | CC1CCN(C(=S)SCC(=O)NC(=O)c2ccccc2)CC1 | 115%
35 | CS(=O)(=O)Nc1cc(-c2ccc3ncc(C#N)c(Nc4ccc(F)c(Cl)c4)c3c2)cnc1Cl | 6.92% (active)
36 | CCN1C(=O)N(CC)C2C1NN=c1s/c(=C3\C(=O)N(CC(C)C)c4ccccc43)c(=O)n12 (stereo not given) | 13.8%

Row | SMILES | growth
37 | O=C(CI)NC(=O)NC(=O)NCc1ccccc1 | 95.3%
38 | CCn1cc(CNc2ccc(C(=O)Nc3cc4cc(OC)c(OC)cc4c(C)n3)cc2)cn1 | 87.8%
39 | C=CCN1C(=O)c2cccc3c(N4CCOCC4)ccc(c23)C1=O | -34% (active)
40 | CC1=C2[C@@H](CC1)[C@]1(C)O[C@@](c3ccccc3)(C[C@H]1OC(=O)CO)[C@H]2OC(=O)/C=C/c1ccccc1 | 93.2%
41 | CSc1nc(C)c([N+](=O)[O-])c(N)n1 | 114%
42 | CCOC(=O)c1c(C)nc2c(c1N)/C(=C/c1ccc(OC)cc1)C(=O)N2Cc1ccccc1 | 62.8%
43 | CCN(CC)Cc1cc(Nc2ccnc3cc(Cl)ccc23)ccc1O | 93.2%
44 | Cc1ccc(-c2nc3nc(-c4ccccc4)nc(N4CCCN(S(C)(=O)=O)CC4)c3o2)cc1 | 96.6%
45 | CCCCCN(CCCCC)CC(O)c1cc(C)c2ccc3cc(C(C)C)ccc3c2c1 (stereo not given) | -50.8% (active)
46 | NC(N)=NS(=O)(=O)c1ccc(NC2=C(I)C(=O)c3ncccc3C2=O)cc1 | 111%
47 | O=C1/C(=C\c2ccccn2)c2ccccc2N1c1c(Cl)cccc1Cl | -82.1% (active)
48 | CCCCNC(=O)Oc1ccc(/C(=C(/C)Cc2ccc(OC)cc2)c2ccc(OCCN3CCCCC3)cc2)cc1 | 75.5%
49 | O=C(/C=C/c1ccc(Cl)cc1)c1cccc(OCCCOc2cccc(C(=O)/C=C/c3ccc(Cl)cc3)c2)c1 | 104%
50 | Cc1ccc(/C=C(\C#N)n2nnc3cc(F)c(F)cc32)cc1 | -10.6% (active)
51 | O=P(O)(O)OCC1OC(n2cnc3c(NCc4ccco4)ncnc32)C(O)C1O (stereo not given) | 0.214% (active)
52 | O=C(C1=Cc2cc3ccccc3n2Cc2cnnn21)c1ccc(O)cc1 | 83.8%
53 | COc1ccc(-c2nc3c(N)c(CO)cnc3s2)cc1 | 85.8%
54 | COc1ccc2c(c1)c(/C(O)=C1\COC(=O)C1=O)cn2Cc1ccc(F)cc1 | 108%
55 | Cc1ccc(/C=C/C(=O)c2cccc(OCCCOc3cccc(C(=O)/C=C/c4ccc(C)cc4)c3)c2)cc1 | 66.3%

From PubChem BioAssay (NCI)
